PubChem BioAssay (NCATS)
Inconclusive results are not listed. The source made the active and inactive calls. Calls come from the whole dose curve; as a rule, active = well fitted curve in the direction sought with a large enough effect; inconclusive = small, poorly fitted or top-dose-only effect, or another doubt; inactive = no such curve, though single readings can be large; an effect the other way counts as inactive or inconclusive.

How the values were obtained:
[1] = target: Cellular tumor antigen p53 (Homo sapiens) (UniProt P04637); test: Primary qHTS for small molecule compounds that upregulate eGFP-tagged delta133p53alpha (in N-terminal) cells. (AID 2060322); settings: NCI-H358 eGFP-delta133p53alpha fluorescence, 24 h; activation: active compounds read high;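 note: cells pre-induced with doxycycline then dosed without doxycycline; series mostly up to about 56 µM; 0% = DMSO vehicle and 100% = reference activator; nearly all actives have a fitted effect of over 75% in size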
Procedure, shortened: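 NCI-H358 cells pre-induced 24 h with 10 ng/ml doxycycline for eGFP-delta133p53alpha, plated dox-free and exposed 24 h at 37C to titrated compounds. Fixed, Hoechst-stained; gated GFP peak intensity by laser scanning cytometry, normalized to DMSO (0%) and 57.5 uM 5-azacytidine (100%).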

[2] = target: Aldehyde dehydrogenase, mitochondrial (Homo sapiens) (UniProt P05091); test: qHTS for Inhibitors of the Aldehyde Dehydrogenase Family (ALDH2) Primary screen (AID 2061308);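 note: plate controls were vehicle for no effect and reference inhibitor for full effect; nearly all actives have a fitted effect of over 55% in size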
[3] = target: Retinaldehyde dehydrogenase 3 (Homo sapiens) (UniProt P47895); test: qHTS for Inhibitors of the Aldehyde Dehydrogenase Family (ALDH1A3) Primary screen (AID 2061315);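 note: plate controls were DMSO vehicle for no effect and reference inhibitor for full effect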

Cellular tumor antigen p53 (Homo sapiens), sequence (P04637 whole entry, looked up): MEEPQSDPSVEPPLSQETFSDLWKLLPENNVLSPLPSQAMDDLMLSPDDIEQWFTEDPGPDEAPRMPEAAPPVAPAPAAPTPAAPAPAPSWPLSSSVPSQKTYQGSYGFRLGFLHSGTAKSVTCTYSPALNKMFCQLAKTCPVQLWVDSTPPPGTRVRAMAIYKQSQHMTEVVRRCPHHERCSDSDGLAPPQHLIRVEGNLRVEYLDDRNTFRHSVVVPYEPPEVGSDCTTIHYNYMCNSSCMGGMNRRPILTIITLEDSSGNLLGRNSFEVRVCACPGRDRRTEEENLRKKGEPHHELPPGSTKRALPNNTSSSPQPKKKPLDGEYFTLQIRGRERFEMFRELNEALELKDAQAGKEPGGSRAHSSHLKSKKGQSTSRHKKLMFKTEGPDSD

C/C(=C\CO[C@@H]1O[C@H](CO[C@H]2OC[C@](O)(CO)[C@H]2O)[C@@H](O)[C@H](O)[C@H]1O)C(C)(C)O
inactive: activation [1] -5.34% | Potency [2] | Potency [3]

C[C@@H]1O[C@@H](O[C@H]2[C@H](O)[C@@H](O)[C@H](OC[C@H]3O[C@@H](OC(=O)[C@]45CCC(C)(C)C[C@H]4C4=CCC6[C@@]7(C)C[C@H](O)[C@H](O[C@@H]8O[C@H](CO)[C@@H](O)[C@H](O)[C@H]8O)[C@@](C)(C(=O)O)C7CC[C@@]6(C)[C@]4(C)CC5)[C@H](O[C@@H]4O[C@H](CO)[C@@H](O)[C@H](O)[C@H]4O)[C@@H](O)[C@@H]3O)O[C@@H]2CO)[C@H](O)[C@H](O)[C@H]1O (some centres undefined)
inactive: activation [1] 18.8% | activity change, negative = inhibition [2] 8.16% [at 11.2 µM] | activity change, negative = inhibition [3] -4.1% [at 11.2 µM]

CC1(C)CC23[C@@H]4CC(=O)[C@@H]2COC(=O)[C@@H]3CC[C@H]41
inactive: activation [1] -5.36% | Potency [2] | Potency [3]

CC(C)(C)Oc1ccc(OCC2Cc3ccccc3CN2C(=O)c2cccc3ccccc23)cc1 (centres undefined)
inactive: activation [1] -10.5% | Potency [2] | Potency [3]

C[C@@H]1O[C@@H](O[C@H]2[C@H](O[C@H]3[C@H](O[C@H]4CC[C@@]5(C=O)C(CC[C@]6(C)C5CC=C5C7CC(C)(C)C[C@@H](O)[C@]7(C)CC[C@]56C)C4(C)C)O[C@H](C(=O)O)[C@@H](O)[C@@H]3O)OC[C@@H](O)[C@@H]2O)[C@H](O)[C@H](O)[C@H]1O (some centres undefined)
inactive: activation [1] -8.93% | Potency [2] | Potency [3]

C[C@H](CN1CCCC1)C(=O)c1ccc(C(F)(F)F)cc1
inactive: activation [1] 21% | Potency [2] | Potency [3]

CC1=CC(=O)C(=C(C)C)CC2C1CCC2(C)O (centres undefined)
inactive: activation [1] -7.14% | Potency [2] | Potency [3]

CC(=O)O[C@@H]1C[C@@H](C)[C@](O)(CCC2=CC(=O)OC2)[C@@]2(C)CCCC(C)(C)C12 (some centres undefined)
inactive: activation [1] -29.8% | Potency [2] | Potency [3]

COc1cc(/C=C/C(=O)OC2[C@H](O)CC(O)(C(=O)O)C[C@H]2O)ccc1O (some centres undefined)
inactive: activation [1] 7.63% | Potency [2] | Potency [3]

CC(=O)N[C@@H](C(=O)O[C@H]1CCC(C)(C)[C@@H]2CCC3=C(COC3=O)[C@@]12C)C(C)C
inactive: activation [1] -12.2% | Potency [2] | Potency [3]

COc1cc(O)cc(C)c1C(=O)O[C@H]1[C@@H](O)[C@@H](n2ccc(=O)[nH]c2=O)O[C@@H]1CO
inactive: activation [1] -9.16% | Potency [2] | Potency [3]

COc1ccc(Sc2ccc(NC(=O)c3ccccc3Cl)cc2C#N)cc1
inactive: activation [1] 20.3% | Potency [2] | Potency [3]

C[C@@H](NC(=O)c1ccc(C#Cc2cccc(F)c2)cn1)C(C)(C)O
inactive: activation [1] -4.33% | Potency [2] | Potency [3]

CC(=O)[C@H]1CC[C@H]2[C@@H]3CC=C4C[C@@H](OS(=O)(=O)O)CC[C@]4(C)[C@H]3CC[C@]12C
inactive: activation [1] -4.33% | Potency [2] | Potency [3]

c1ccc(-c2cnn3cc(-c4ccc(OCCN5CCOCC5)cc4)cnc23)cc1
inactive: activation [1] -17% | Potency [2] | Potency [3]

COC(=O)[C@H](OC(C)=O)[C@H]1C(C)(C)C(=O)[C@H]2CC3=C4CC(=O)O[C@@H](c5ccoc5)[C@]4(C)CCC3[C@@]1(C)C2=O (some centres undefined)
inactive: activation [1] 2.68% | Potency [2] | Potency [3]

CC1=C2C3OC(=O)C(C)C3(O)CCC2(C)CCC1=O (centres undefined)
inactive: activation [1] -20.5% | Potency [2] | Potency [3]

CC1OC(OC2C(OC(=O)[C@]34CCC(C)(C)C[C@H]3C3=CCC5[C@@]6(C)CC[C@H](OC7OC(C(=O)O)C(O)C(O)C7O)C(C)(C)C6CC[C@@]5(C)[C@]3(C)CC4O)OC(CO)C2O)C(O)C(O)C1OC1OCC(O)C(O)C1O (some centres undefined)
inactive: activation [1] -3.82% | Potency [2] | Potency [3]

CC/C=C\CC1C(=O)C=CC1(CCCCCCCC(=O)O)OC(C)=O (centres undefined)
inactive: activation [1] -22.9% | Potency [2] | Potency [3]

CC(C)=C1C[C@@]2(C)C(=CC1=O)CC[C@@H](OC(=O)/C(C)=C/CO)[C@@H]2C
inactive: activation [1] 5.34% | Potency [2] | Potency [3]

O=c1ccn(C2OC(CO)C(O)C2O)c(=O)[nH]1 (centres undefined)
inactive: activation [1] 17.6% | Potency [2] | Potency [3]

Cc1ccc(C(C)C)c(O[C@@H]2O[C@H](CO)[C@@H](O)[C@H](O)[C@H]2O)c1
inactive: activation [1] -1.53% | Potency [2] | Potency [3]

CC(C)C(C)C(O)C1CC23CC(=O)C4(O)C(=C2CCC3C1C)C=CC1(O)CC(O)CCC14C (centres undefined)
inactive: activation [1] 15.3% | Potency [2] | Potency [3]
